Inconclusive results are not listed. The source made the active and inactive calls. The call rests on the fitted dose curve; in most records, active means well fitted cell-killing curve with a large enough effect in the repeat runs; inconclusive means weak or mixed curves, or effect the other way; inactive means flat fitted curve, though single readings scatter.
On the % scale 0 is the no-effect control and ±100 the full control effect.

The assay can be described thus: cAMP Responsive Elements (CRE) small molecule agonists, cell-based qHTS assay: qHTS cell viability counter screen (AID 2060914). Further: nearly all actives have a fitted effect of over 50% in size. The settings on record: CRE-bla HEK293T viability, CellTiter-Glo luminescence, 5 h; series mostly up to 92.4 µM; activity change, negative = cytotoxicity: at the top concentration. The source says: National Center for Advancing Translational Sciences [NCATS]
Division of Preclinical Innovation [DPI]
U.S. Environmental Protection Agency [EPA]
National Institutes of Environmental Health Sciences [NIEHS]
National Toxicology Program [NTP]
U.S. Food and Drug Administration [FDA]
CREB (cyclic-AMP Responsive Element Binding Protein) is a cellular transcription factor. It binds to certain DNA sequences called cAMP Responsive Elements (CRE) and regulates the transcription of the genes. […] This cell line can be used to find agonists/antagonists of the cyclic AMP signaling pathway. The activation of the report gene under culture conditions can be detected by fluorescence intensity. This cell line has been used to screen the Tox21 10K compound library to identify agonists that induce oxidative stress. The cytotoxicity of the Tox21 compound library against the CRE-bla cell line was tested in parallel by measuring the cell viability using CellTiter-Glo assay (Promega, Madison, WI) in the same wells.
Tox21 Assay Protocol Summary:
CRE-bla Hek 293T cells were suspended in assay medium (DMEM containing 10% dialyzed FBS, 0.1 mM NEAA, 1 mM sodium pyruvate and 25 mM HEPES) and dispensed at 2,000 cells/5 uL /well into 1536-well black wall/clear bottom plates using a Multidrop Combi (ThermoFisher Scientific, Waltham, MA) dispenser. After the assay plates were incubated at 37 C/5% CO2 for 18 hrs, 23 nL of compounds dissolved in DMSO, positive controls or DMSO only was transferred to the assay plate by a pintool workstation (Kalypsys, San Diego, CA). After the plates were incubated at 37 C/5% CO2 for 3 hrs, 1 uL of LiveBLAzer B/G FRET substrate (Invitrogen, Carlsbad, CA) was added to each well using Bioraptr Flying Reagent Dispenser (FRD, Aurora Discovery, San Diego, CA). The plates were incubated at room temperature for 2 h, then fluorescence intensities were measured using an Envision plate reader (PerkinElmer, Shelton, CT) at Excitation 405nm, Emission 460nm and 530nm. The % activity was determined from the ratio of 460nm/530nm. For cell viability readout that measures cytotoxicity, 4 uL /well of CellTiter-Glo reagent was added into the assay plates using Bioraptr FRD. After 30 min incubation at room temperature, the luminescence intensity in the assay plates was measured using a ViewLux (PerkinElmer, Shelton, CT) plate reader.
Background: qHTS replaces the single test concentration by a dilution series.
`CC(C)Cc1ccc(C(C)C(=O)OCc2ccccn2)cc1` (stereo not given): the “activity change, negative = cytotoxicity” value is -2.18% [at 42.5 µM] (inactive).
On the same count and under the same terms, next, `CCCCCCCCCCCCCCCCCCOCCO`: -6.34% [at 18.9 µM] (inactive).
Same read-out and setting: the figure for `Cc1cccc(N(C)C)c1` is 0.0317% (inactive).
The same measure, in the same setting: the figure for `C=CCOC(=O)COCCC(C)C` is -13.7% (inactive); for `CC(=O)c1ccccc1[N+](=O)[O-]` it is 8.96% (inactive).
Turning to `C=COCCCC`, the “activity change, negative = cytotoxicity” value was 1.86% (inactive).
Consider `Cc1cnc(C(=O)NCCc2ccc(S(=O)(=O)NC(=O)NC3CCCCC3)cc2)cn1`, for which the Potency entry is “inactive”.
`c1ccc(Cc2ccccc2)cc1`: the “activity change, negative = cytotoxicity” value is -3.53% (inactive).
Still for that read-out and setting: next, `O=C(O)CNC(=O)CNC(=O)CNC(=O)CSC(=O)c1ccccc1`: 10.5% [at 42.5 µM] (inactive); `C=CC(=O)CC`: 21.3% (inactive).
On the same count and under the same terms, the figure for `O=C1C(=O)c2ccccc2C(O)=C1C1CCC(c2ccc(Cl)cc2)CC1` (stereo not given) is 4.06% [at 42.5 µM] (inactive); for `CN(C)C(=O)Nc1ccc(Oc2ccc(Cl)cc2)cc1` it is -1.78% (inactive).
On to `CC/C(C)=N/O`, for which the Potency entry is “inactive”.
Regarding `COc1cc(N)c(Cl)cc1C(=O)NC1CCN(Cc2ccccc2)CC1`, the “activity change, negative = cytotoxicity” value is 24.7% [at 42.5 µM] (inactive).
Still for that read-out and setting: the figure for `OCC(O)[C@@H](O)[C@H](O)[C@H](O)CO[C@H]1O[C@H](CO)[C@@H](O)[C@H](O)[C@H]1O` (stereo not given in full) is 19.7% (inactive).
Same read-out and setting: next, `O=C(O)c1cc(=O)c2ccccc2o1`: -1.36% [at 42.5 µM] (inactive).
Still for that read-out and setting: the figure for `O=S1OCCO1` is 1.06% (inactive); for `CCOC(=O)CC#N` it is -9.88% (inactive).
As to `CCCCCCCCCCCCCCC`, the “activity change, negative = cytotoxicity” value was -2.9% (inactive).
Same read-out and setting: next, `C=CC(C)(CCC=C(C)C)OC(=O)c1ccccc1` (stereo not given): 8.17% (inactive); `OC/C(Br)=C(\Br)CO`: -1.75% (inactive).
Same read-out and setting: the figure for `CCN(Cc1ccncc1)C(=O)C(CO)c1ccccc1` (stereo not given) is -0.0366% [at 42.5 µM] (inactive); for `CCOC(=O)c1c(N)sc2c1CCN(Cc1ccccc1)C2` it is -2.83% [at 42.5 µM] (inactive).
Turning to `O=[N+]([O-])c1ccc(/C=C/c2ccc([N+](=O)[O-])cc2S(=O)(=O)O)c(S(=O)(=O)O)c1`, the Potency entry was “inactive”.
Take `O=C(O)CCS`: the “activity change, negative = cytotoxicity” value is 1.12% (inactive).
On the same count and under the same terms, next, `CCOC(=O)OCC/C(SC(=O)OCC)=C(\C)N(C=O)Cc1cnc(C)nc1N`: -2.8% [at 42.5 µM] (inactive); `CC(CCc1ccc(O)cc1)NCCc1ccc(O)c(O)c1` (stereo not given): 0.589% [at 42.5 µM] (inactive); `C[C@@H]1CCC[C@H](C)N1CCCC(O)(c1ccccc1)c1ccccn1` (stereo not given in full): 0.246% [at 42.5 µM] (inactive).
As to `OCC(CO)(CO)CO`, the Potency result was “inactive”.
Regarding `O=c1[nH]c2ccc(Cl)cc2o1`, the “activity change, negative = cytotoxicity” value is 7.16% (inactive).
Same read-out and setting: next, `CCOC(=O)C1=C(C)NC(C)=C(C(=O)OC)C1c1cccc(Cl)c1Cl` (stereo not given): -0.211% [at 42.5 µM] (inactive).
As to `COCCc1ccc(OCC2CO2)cc1` (stereo not given), the “activity change, negative = cytotoxicity” value is 0.194% [at 42.5 µM] (inactive).
Consider `C=C(C)C(=O)OCCCCCCCCCCCC`, for which the Potency entry was “inactive”.
With `N#CCc1cccc(C(F)(F)F)c1`, the “activity change, negative = cytotoxicity” value is 2.64% (inactive).
The same measure, in the same setting: next, `CCc1ccc(C)nc1`: -10.3% (inactive); `O=C1CCN(c2ccccc2)N1`: 4.85% (inactive).
As for `C=CC[N+](C)(C)CC=C`, the Potency result was “inactive”.
Turning to `C=CC(=O)Nc1cc2c(Nc3ccc(F)c(Cl)c3)ncnc2cc1OCCCN1CCOCC1`, the “activity change, negative = cytotoxicity” value is 6.01% [at 42.5 µM] (inactive).
Turning to `Cn1ccc2cc3c(cc21)CCN3C(=O)Nc1cccnc1`, the activity change, negative = cytotoxicity is 3% [at 18.9 µM] (inactive).
On the same count and under the same terms, next, `CCOC(=O)[C@H](CCc1ccccc1)N[C@@H](C)C(=O)N1Cc2cc(OC)c(OC)cc2C[C@H]1C(=O)O`: -2.11% [at 42.5 µM] (inactive).
